Compound activity as filed in PubChem.
The list is not random: actives were taken first. Their share in the collection is about 1%.
PTHR1 agonist – PTHR1 (human) receptor agonism. AID 743266. Q03431. HEK293 GP2 PTHR1 cells, GloSensor cAMP luminescence, 1 h. 410,000 tested, 0.075% active. Potency, µM (top dose mostly 115 µM), most hits filed as activators; further: nearly all actives have a fitted effect of over 55% in size
Target sequence (Q03431 whole entry, looked up): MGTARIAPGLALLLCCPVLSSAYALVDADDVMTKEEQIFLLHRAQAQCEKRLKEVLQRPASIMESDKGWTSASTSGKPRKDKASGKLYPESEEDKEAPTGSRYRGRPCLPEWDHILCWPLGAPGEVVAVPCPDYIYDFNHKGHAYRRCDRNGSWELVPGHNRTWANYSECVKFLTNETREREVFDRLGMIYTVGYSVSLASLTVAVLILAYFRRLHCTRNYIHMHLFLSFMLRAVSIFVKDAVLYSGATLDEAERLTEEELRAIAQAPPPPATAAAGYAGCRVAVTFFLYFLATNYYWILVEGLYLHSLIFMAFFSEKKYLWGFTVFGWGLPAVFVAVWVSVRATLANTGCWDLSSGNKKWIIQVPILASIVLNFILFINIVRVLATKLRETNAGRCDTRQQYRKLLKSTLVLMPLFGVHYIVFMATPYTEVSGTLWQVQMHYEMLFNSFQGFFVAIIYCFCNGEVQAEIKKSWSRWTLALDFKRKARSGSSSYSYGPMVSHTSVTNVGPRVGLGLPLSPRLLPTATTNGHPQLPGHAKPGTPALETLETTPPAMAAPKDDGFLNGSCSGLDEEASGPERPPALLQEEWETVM
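HEK-293-derived GP2 cells expressing PTHR1 and a GloSensor cAMP reporter, 3,000/well, plated overnight, given luciferin plus IBMX (each 0.5 mM as added) for 1 h at 37 °C, then compound for 1 h at 37 °C. Luminescence was read after 15 min at room temperature.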
gsp antag – antagonists of gsp mutant (McCune-Albright syndrome) | gsp-mutant cells, cAMP HTRF, 30 min | Potency, µM (top dose mostly 76.9 µM), usual class: inhibitors | 340,000 tested, 0.4% active; calls by dose curve; cell line not stated here;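 further: intracellular cAMP measured with PDE inhibitor Ro 20-1724 present during compound exposure; nearly all actives have a fitted effect of over 65% in size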
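Measurement of cellular cAMP by homogeneous time-resolved fluorescence following a 30 min compound exposure at 37C. The PDE inhibitor […] was present throughout; the assay buffer was DPBS with 0.05% BSA and 0.005% Tween 20.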
RXFP1 agonist – activates the human relaxin receptor RXFP1 | Q9HBX9 | HEK293T-RXFP1 cAMP TR-FRET, 30 min; response scale: percent of porcine relaxin response, buffer zero | Potency, µM (series often up to 57.5 µM), hits mostly activators | 370,000 tested, 0.3% active | AID 2676; further: nearly all actives have a fitted effect of over 60% in size
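Agonist response is measured as cAMP accumulation in an RXFP1-transfected HEK293T line under PDE4 inhibition. Values are scaled between buffer-only and 29 nM porcine relaxin, and EC50s come from standard Hill equation fits.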
gsp ag – gsp mutant agonism; gsp mutant cells, cAMP HTRF, 30 min; Potency, µM (series often up to 76.9 µM), usual class: activators; 340,000 tested, 0.13% active; active means well fitted activation curve with a large enough effect; inconclusive means small, poorly fitted or top-dose-only effect, or another doubt; inactive means no such curve, though single readings can be large or run the other way; cell line not stated here;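 further: phosphodiesterase inhibitor Ro 20-1724 added with compounds to block cAMP breakdown; nearly all actives have a fitted effect of over 60% in size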
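Cells stably selected in G418 were plated at 2000/well, grown 16-24 hr, then given compounds in DMSO with the PDE inhibitor […] (300 uM solution added) for 30 min at 37C; cAMP was read by HTRF.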
RXFP1 antag – antagonists of human relaxin receptor RXFP1; Q9HBX9; HEK293-RXFP1, relaxin-stimulated cAMP HTRF, 30 min; hits give low values; activity change, negative = inhibition, % at 57.5 µM; 350,000 tested, 0.59% active;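 active means activity change of -60% or lower, but not beyond a set lower limit; inconclusive means change between -60% and -40%, or beyond the set limit; inactive means change above -40%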
Of the large screens only hits and unclear results are named; the others gave an inactive call; ! = not confirmed by another sample. Unless noted, the call rests on the fitted dose curve; in most records, active means well fitted curve in the direction sought with a large enough effect; inconclusive means small, poorly fitted or top-dose-only effect, or another doubt; inactive means no such curve, though single readings can be large; an effect the other way counts as inactive or inconclusive.

O=C(NC(=S)NNC(=O)c1cc2ccccc2cc1O)c1ccco1	RXFP1 antag -69.7
O=C1C=CC(=O)c2c(O)c(N3CCN(CCOCCO)CC3)c(Br)c(O)c21	gsp antag 25µM, gsp ag inconclusive, RXFP1 antag -105 (no result: RXFP1 agonist)
Cc1ccc(NC(=O)c2oc3ccc(S(=O)(=O)N4CCCCCC4)cc3c2C)c(C)c1	RXFP1 agonist inconclusive (no result: gsp antag, gsp ag)
O=C(O)c1ccc(-n2ncc(Cl)c(Cl)c2=O)cc1	gsp ag 10µM (no result: gsp antag, RXFP1 agonist)
CCOC(=O)COc1cc(N2C(=O)CSCC2=O)c(Cl)cc1Cl	none
CCOc1ccc(-n2c([S-])c(C(=O)Nc3ccc(S(=O)(=O)N4CCOCC4)cc3)[n+]3cc(C(N)=O)ccc23)cc1	RXFP1 agonist 32µM
Cc1ccc2nc(C)c(C(=O)N/N=C/c3ccc(C(=O)O)cc3)cc2c1	RXFP1 antag -62
O=C(O)c1cccc(-n2cccc2C=C2C(=O)c3ccccc3C2=O)c1	gsp antag 35µM
CCC(C(=O)Nc1ccccc1N1CCCC1)c1ccccc1 (centres undefined)	RXFP1 antag -68
COCCCn1c(=O)c2sccc2n2c(CCCC(=O)NCc3ccccc3OC)nnc12	gsp ag inconclusive
CCOC(=O)C(=O)N(Nc1ccc(C)cc1)c1ccc(C)cc1	gsp ag inconclusive, RXFP1 antag -68
CN1C(=O)C2(SCC(=O)N2c2ccc(F)cc2)c2ccccc21 (centres undefined)	none (no result: gsp antag, gsp ag, RXFP1 antag)
CCN(CC)S(=O)(=O)c1ccc(Cl)c(NC(=O)CSc2cccc[n+]2[O-])c1	RXFP1 agonist 25.1µM, gsp ag 8.91µM
COc1ccc(-c2nc(CSCC(=O)NCCC(C)C)c(C)o2)cc1OC	none (no result: gsp antag, gsp ag)
Cc1ccccc1NC(=O)CSc1nc(-c2ccccc2)cn1-c1ccccc1F	none (no result: gsp antag, gsp ag)
O=C(NN1C(=O)c2ccccc2NC1c1ccc([N+](=O)[O-])o1)c1ccccc1 (centres undefined)	none
Cc1ccc(S(=O)(=O)c2nc(-c3cccs3)oc2SC(C)C)cc1	none (no result: gsp antag, gsp ag)
COc1cccc(-c2cc(C(=O)NCc3ccco3)c3ccccc3n2)c1	RXFP1 antag -86
Cc1ccc(NC(=O)Cn2c(=O)n(CCCCCC(=O)NCc3ccc(F)cc3)c(=O)c3sccc32)c(C)c1	none (no result: gsp antag, gsp ag)
CC(C)c1ccc(NC(=O)c2ccc3c(c2)C(=O)N(Cc2cccnc2)C3=O)cc1	gsp antag 35µM, gsp ag inconclusive
CCCc1nc(SCC(=O)c2ccccc2)c2c(=O)n(C)c(=O)n(C)c2n1	gsp antag 35µM
NS(=O)(=O)c1ccc(CCNC(=O)C2CCCCC2)cc1	gsp ag inconclusive
O=C(NCc1ccccc1Br)C1CCCN(C(=O)N2CCOc3ccccc32)C1 (centres undefined)	none (no result: gsp antag, gsp ag)
CC(C)Oc1ccc(CNC(=O)c2ccc(CS(=O)Cc3ccccc3Cl)o2)cc1 (centres undefined)	none (no result: gsp antag, gsp ag)
CC(=O)Nc1nonc1-c1nnc(SCc2cccc(Br)c2)n1C	none (no result: gsp antag, gsp ag)
O=C(NCc1ccccc1)C1CCN(c2ncnc3c2nc2n3CCCCC2)CC1	none (no result: gsp antag, gsp ag)
CCC(C)NCCOCCOc1ccc(Cl)c(C)c1C (centres undefined)	RXFP1 antag -68
COc1ccc(NC(=O)c2nc(S(=O)(=O)Cc3cccc(C)c3)ncc2Cl)c(OC)c1	gsp antag inconclusive
Cn1c(=O)c([N+](=O)[O-])c(NCCc2ccccc2)c2ccccc21	none
COCCCn1c(SCC(=O)OC2CCCCC2)nnc1-c1cccs1	PTHR1 agonist 0.28µM
Cc1ccc(C2=NC(C)(C)N=C2SCC(=O)Nc2ccc(Cl)cc2)cc1	RXFP1 antag -64
O=C(NN1C(=O)c2ccccc2NC1c1ccc([N+](=O)[O-])o1)c1ccc([N+](=O)[O-])cc1 (centres undefined)	RXFP1 agonist 2.8µM, gsp ag 1.8µM
CCCC(=O)Nc1nnc2n1CCS2	none (no result: gsp antag, gsp ag, RXFP1 antag)
COc1ccc(NC(=O)c2nc(SCc3ccccc3F)ncc2Cl)cc1	none (no result: gsp antag, gsp ag)
Cc1cc(C)cc(NC(=O)CN2CCc3cc4c(cc3C2C)OCCCO4)c1 (centres undefined)	RXFP1 antag -62
COc1ccc(OC)c(CCNC(=O)c2ccc3c(c2)N(Cc2ccc(F)cc2)CCS3)c1	gsp antag inconclusive
COc1ccc(NC(=O)/C(C#N)=C/c2ccc(-c3ccccc3C(=O)O)o2)cc1	none
O=C(CN1C(=O)CC(c2ccco2)Sc2ccccc21)NC1CCCCC1 (centres undefined)	gsp antag 50µM (no result: RXFP1 antag)
COc1ccc(C(=O)NCC(=O)OCC(=O)NC(=O)c2ccc(C(C)(C)C)cc2)cc1OC	gsp antag 50µM
CC(=O)O[C@@H]1C(=O)O[C@H]2[C@@H]1OC(=O)[C@@H]2OC(C)=O	none (no result: PTHR1 agonist, gsp antag, RXFP1 agonist, gsp ag)
Cc1ccc(CNC(=O)CCc2nnc3ccc(NCCCN4CCCC4=O)nn23)cc1	RXFP1 agonist inconclusive
COc1ccccc1NC(=O)COC(=O)CC(C)(C)CC1=NS(=O)(=O)c2ccccc2N1	RXFP1 antag -83
Cc1noc(C)c1C(=O)Nc1nc(-c2ccc([N+](=O)[O-])cc2)cs1	gsp antag 28µM, RXFP1 antag inconclusive
CC(C)Cn1c(N)c(C(=O)COC(=O)c2ccc(Br)cc2)c(=O)n(C)c1=O	gsp antag 35µM, gsp ag inconclusive (no result: RXFP1 agonist)
O=C(O)c1cccc(NC2=C(Cl)C(=O)c3ccccc3C2=O)c1	gsp antag 50.1µM, gsp ag inconclusive
CC(=O)Nc1c(Cl)cnn(-c2ccccc2)c1=O	none (no result: RXFP1 agonist)
CCOC(=O)N1CCc2c(sc3c2c(=O)n(Cc2ccccc2)c(=O)n3CC(=O)Nc2ccc(F)cc2)C1	none (no result: gsp antag, gsp ag)
CN(C)c1ccc(/C=C/c2ccc3c4ccccc4ccc3[n+]2-c2ccccc2)cc1	gsp antag 40µM, RXFP1 antag inconclusive
COc1ccc(S(=O)(=O)NCCSCc2ccco2)cc1	none
Cc1cccc(CNC(=O)Cn2c(-c3cccs3)cc3ccccc32)c1	none (no result: gsp antag, gsp ag)
COc1ccc2nnc(-c3ccccc3)n2n1	gsp ag 16µM
Cc1ccc(CNc2ccc3cc(S(=O)(=O)N4CCCCC4)ccc3n2)cc1	none (no result: gsp antag, gsp ag)
CSCCC(NS(=O)(=O)c1ccc2c(c1)c(=O)n(C)c(=O)n2C)C(=O)NC1CCN(Cc2ccccc2)CC1 (centres undefined)	RXFP1 agonist 18µM
